± gives the standard deviation of the averaged measurements. Targets with the largest changes are over-represented here; the source holds about 6,500 in all.
Compound: Nc1ncnc2c1ncn2[C@@H]1O[C@H](COP(=O)(O)OP(=O)(O)OP(=O)(O)O)[C@@H](O)[C@H]1O [adenosine triphosphate]
Experiment: NP40-soluble protein abundance relative to vehicle (solubility fold change) (ratio); higher = more soluble protein in presence of ATP
Summary of the method: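 In three independent experiments, Jurkat crude lysate made by Dounce homogenisation was treated for 10 min at room temperature and then 3 min at 37 °C with eight concentrations ranging from 0.1 to 10 mM. It was then solubilised with 0.8% NP40 plus benzonase for 60 min at 4 °C and ultracentrifuged. The supernatant was TMT-labelled for LC-MS/MS, and each value is the fold change against the detergent-processed vehicle for the same replicate, using vsn-normalised intensities.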

Sequence of UniProt Q9BTL3 (Q9BTL3 whole entry): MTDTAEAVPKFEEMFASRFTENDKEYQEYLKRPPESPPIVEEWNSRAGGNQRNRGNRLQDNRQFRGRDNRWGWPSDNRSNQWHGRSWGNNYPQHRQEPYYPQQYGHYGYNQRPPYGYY
Sequence of UniProt Q9BVC6 (Q9BVC6 whole entry): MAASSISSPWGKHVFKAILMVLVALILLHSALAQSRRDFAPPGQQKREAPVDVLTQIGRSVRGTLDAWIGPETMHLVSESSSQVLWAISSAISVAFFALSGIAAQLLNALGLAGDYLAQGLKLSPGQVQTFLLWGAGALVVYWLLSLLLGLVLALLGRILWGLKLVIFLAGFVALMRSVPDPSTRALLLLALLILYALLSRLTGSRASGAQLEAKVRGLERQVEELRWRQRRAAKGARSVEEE
Sequence of UniProt Q9H6R0 (Q9H6R0 whole entry): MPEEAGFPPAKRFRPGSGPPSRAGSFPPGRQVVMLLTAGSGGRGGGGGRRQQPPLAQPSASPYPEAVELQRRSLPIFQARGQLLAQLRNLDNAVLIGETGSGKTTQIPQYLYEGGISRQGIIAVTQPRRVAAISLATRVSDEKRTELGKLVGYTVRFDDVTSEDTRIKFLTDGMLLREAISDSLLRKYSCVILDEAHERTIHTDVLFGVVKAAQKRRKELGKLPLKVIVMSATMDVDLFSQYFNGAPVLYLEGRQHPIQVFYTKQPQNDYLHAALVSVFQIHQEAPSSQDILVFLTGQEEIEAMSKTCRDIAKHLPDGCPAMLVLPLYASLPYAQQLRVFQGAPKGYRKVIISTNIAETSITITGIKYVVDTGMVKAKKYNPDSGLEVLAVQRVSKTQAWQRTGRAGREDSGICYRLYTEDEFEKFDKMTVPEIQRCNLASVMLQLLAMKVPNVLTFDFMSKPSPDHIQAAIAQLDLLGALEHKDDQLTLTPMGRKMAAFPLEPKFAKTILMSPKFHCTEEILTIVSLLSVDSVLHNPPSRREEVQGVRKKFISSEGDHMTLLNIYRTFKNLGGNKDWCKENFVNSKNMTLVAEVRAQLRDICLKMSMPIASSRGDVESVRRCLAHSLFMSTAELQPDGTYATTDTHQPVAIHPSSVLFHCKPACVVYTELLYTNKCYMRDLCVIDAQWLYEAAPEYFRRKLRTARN
Sequence of UniProt Q9BYC5 (Q9BYC5 whole entry): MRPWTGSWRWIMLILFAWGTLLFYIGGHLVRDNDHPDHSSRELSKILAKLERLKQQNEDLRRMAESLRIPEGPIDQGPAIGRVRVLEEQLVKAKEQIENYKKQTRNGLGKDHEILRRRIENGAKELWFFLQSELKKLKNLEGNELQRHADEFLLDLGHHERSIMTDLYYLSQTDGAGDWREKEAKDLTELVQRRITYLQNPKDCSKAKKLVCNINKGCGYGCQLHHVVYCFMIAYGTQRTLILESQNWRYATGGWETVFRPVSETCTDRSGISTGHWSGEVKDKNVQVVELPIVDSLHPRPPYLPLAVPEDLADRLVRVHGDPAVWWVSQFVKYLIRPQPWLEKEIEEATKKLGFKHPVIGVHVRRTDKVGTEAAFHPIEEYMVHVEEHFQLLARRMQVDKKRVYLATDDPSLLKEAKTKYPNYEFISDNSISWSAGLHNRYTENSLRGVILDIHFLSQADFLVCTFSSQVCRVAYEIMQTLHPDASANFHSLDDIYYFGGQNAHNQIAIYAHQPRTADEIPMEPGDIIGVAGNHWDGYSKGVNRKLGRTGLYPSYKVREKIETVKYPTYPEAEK
Sequence of UniProt Q8WYP5 (Q8WYP5 whole entry): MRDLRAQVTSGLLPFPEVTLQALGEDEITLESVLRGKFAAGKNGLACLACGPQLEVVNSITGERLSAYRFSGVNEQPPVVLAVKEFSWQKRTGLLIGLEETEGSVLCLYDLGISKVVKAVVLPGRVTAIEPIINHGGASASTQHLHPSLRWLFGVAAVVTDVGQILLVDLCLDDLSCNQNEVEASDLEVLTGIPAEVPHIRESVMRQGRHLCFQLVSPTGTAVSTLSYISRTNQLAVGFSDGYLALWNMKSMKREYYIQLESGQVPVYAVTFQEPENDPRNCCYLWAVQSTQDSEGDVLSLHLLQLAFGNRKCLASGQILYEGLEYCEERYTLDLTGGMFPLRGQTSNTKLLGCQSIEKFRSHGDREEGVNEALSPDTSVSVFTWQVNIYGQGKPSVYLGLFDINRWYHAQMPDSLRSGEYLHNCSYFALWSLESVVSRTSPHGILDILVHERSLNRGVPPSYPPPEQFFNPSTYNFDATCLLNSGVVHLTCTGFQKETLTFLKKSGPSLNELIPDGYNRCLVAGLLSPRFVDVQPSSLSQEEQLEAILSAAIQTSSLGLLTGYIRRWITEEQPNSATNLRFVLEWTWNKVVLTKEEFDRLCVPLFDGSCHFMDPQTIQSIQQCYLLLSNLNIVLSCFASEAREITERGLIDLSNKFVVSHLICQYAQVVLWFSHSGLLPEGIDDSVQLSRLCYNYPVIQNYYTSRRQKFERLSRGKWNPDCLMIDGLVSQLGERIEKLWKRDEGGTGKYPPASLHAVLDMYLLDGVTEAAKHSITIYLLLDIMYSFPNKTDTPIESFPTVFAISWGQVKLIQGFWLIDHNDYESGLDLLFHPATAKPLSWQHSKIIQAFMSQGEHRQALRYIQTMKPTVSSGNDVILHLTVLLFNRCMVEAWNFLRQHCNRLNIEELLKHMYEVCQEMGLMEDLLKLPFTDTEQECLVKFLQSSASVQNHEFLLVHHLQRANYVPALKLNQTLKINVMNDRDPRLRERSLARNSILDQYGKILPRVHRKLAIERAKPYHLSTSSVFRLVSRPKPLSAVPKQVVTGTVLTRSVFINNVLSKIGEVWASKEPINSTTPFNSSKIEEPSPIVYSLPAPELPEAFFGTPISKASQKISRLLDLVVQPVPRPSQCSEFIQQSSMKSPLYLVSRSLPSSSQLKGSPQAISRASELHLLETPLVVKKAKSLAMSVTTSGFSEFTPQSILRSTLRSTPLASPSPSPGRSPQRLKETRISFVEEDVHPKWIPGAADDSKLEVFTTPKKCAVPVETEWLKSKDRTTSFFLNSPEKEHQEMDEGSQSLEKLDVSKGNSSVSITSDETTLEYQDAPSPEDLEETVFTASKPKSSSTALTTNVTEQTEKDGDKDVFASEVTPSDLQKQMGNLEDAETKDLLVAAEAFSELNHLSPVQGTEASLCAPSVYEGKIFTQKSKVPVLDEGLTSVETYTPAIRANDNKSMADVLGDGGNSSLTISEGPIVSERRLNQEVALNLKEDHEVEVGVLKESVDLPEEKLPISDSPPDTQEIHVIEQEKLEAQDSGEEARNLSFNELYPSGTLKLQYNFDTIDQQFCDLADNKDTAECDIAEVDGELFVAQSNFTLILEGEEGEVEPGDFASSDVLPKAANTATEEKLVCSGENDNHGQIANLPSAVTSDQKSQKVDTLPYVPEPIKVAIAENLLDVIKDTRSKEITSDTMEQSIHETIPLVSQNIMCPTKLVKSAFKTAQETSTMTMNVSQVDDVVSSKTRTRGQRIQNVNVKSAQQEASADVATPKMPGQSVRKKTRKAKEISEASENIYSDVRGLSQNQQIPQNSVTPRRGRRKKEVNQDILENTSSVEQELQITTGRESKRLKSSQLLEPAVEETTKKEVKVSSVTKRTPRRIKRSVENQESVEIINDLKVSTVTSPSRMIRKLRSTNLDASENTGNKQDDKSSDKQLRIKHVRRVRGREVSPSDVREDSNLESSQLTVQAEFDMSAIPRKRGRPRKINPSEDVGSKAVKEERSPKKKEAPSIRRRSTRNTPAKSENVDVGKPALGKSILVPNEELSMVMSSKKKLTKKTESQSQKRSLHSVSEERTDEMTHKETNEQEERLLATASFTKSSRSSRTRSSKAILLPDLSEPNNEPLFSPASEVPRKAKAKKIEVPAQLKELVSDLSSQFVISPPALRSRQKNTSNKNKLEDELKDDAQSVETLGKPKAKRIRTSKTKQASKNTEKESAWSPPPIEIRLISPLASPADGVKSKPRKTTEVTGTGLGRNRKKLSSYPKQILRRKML
Sequence of UniProt Q96MX3 (Q96MX3 whole entry): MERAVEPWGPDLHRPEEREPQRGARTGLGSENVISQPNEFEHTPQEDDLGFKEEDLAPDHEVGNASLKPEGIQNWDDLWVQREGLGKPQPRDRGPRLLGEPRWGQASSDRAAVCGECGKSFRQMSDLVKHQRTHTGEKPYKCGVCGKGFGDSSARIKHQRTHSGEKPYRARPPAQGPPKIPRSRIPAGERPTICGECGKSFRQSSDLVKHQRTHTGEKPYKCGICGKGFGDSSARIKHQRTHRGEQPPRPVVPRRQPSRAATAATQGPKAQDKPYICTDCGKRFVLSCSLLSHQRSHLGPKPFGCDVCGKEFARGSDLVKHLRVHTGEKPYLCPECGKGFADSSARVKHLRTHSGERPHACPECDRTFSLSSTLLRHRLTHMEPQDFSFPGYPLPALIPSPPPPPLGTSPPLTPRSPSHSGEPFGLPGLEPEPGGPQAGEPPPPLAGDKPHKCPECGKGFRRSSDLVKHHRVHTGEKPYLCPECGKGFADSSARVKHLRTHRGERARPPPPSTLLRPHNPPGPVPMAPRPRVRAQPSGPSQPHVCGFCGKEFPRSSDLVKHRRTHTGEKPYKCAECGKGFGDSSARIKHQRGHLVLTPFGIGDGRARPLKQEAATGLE
Sequence of UniProt Q9BRP4 (Q9BRP4 whole entry): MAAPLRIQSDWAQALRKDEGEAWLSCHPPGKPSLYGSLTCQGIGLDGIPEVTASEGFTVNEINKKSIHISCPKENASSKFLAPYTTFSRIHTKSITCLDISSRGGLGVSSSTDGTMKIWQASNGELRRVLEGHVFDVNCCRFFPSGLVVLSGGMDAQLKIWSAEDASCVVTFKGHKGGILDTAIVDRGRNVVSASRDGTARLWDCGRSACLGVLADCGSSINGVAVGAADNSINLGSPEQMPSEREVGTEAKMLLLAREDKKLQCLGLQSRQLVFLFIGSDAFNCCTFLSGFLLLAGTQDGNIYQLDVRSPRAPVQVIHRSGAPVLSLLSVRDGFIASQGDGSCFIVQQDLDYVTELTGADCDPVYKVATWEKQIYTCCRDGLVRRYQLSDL

Target	NP40-soluble protein abundance (concentration: 1mM)	NP40-soluble protein abundance (concentration: 2mM)	NP40-soluble protein abundance (concentration: 4mM)	NP40-soluble protein abundance (concentration: 6mM)	NP40-soluble protein abundance (concentration: 8mM)	NP40-soluble protein abundance (concentration: 10mM)
UniProt Q96QF0|Q96QF0-2	0.996 ± 0.032	0.946 ± 0.021	1.03 ± 0.034	1.001 ± 0.0051	0.994 ± 0.062	0.979 ± 0.078
UniProt Q9BTL3	0.928 ± 0.13	0.882 ± 0.066	0.95 ± 0.059	1 ± 0.11	0.888 ± 0.028	0.869 ± 0.059
SRPK1 (UniProt Q96SB4)	1.31 ± 0.091	1.39 ± 0.079	1.5 ± 0.099	1.63 ± 0.12	1.67 ± 0.083	1.74 ± 0.11
UniProt Q9NY12|Q9NY12-2	1.11 ± 0.061	1.18 ± 0.084	1.29 ± 0.067	1.41 ± 0.16	1.72 ± 0.15	1.93 ± 0.32
UniProt Q96LT9|Q96LT9-2	1.31 ± 0.027	1.46 ± 0.034	1.75 ± 0.15	1.95 ± 0.12	1.78 ± 0.02	2.06 ± 0.096
UniProt Q92833|Q92833-2	1.33 ± 0.27	1.32 ± 0.34	1.48 ± 0.51	1.49 ± 0.48	1.59 ± 0.63	1.76 ± 0.69
MECR (UniProt Q9BV79)	0.969 ± 0.013	0.959 ± 0.056	0.964 ± 0.037	0.957 ± 0.054	0.94 ± 0.013	0.92 ± 0.012
PGAM5 (UniProt Q96HS1)	1.1 ± 0.037	1.14 ± 0.083	1.3 ± 0.06	1.48 ± 0.16	1.64 ± 0.089	1.72 ± 0.11
PECR (UniProt Q9BY49)	0.965 ± 0.093	0.966 ± 0.037	0.994 ± 0.073	0.984 ± 0.076	1.02 ± 0.053	1.05 ± 0.033
TBRG4 (UniProt Q969Z0)	0.981 ± 0.047	0.957 ± 0.015	0.928 ± 0.026	0.962 ± 0.069	0.955 ± 0.022	0.948 ± 0.015
MRPL17 (UniProt Q9NRX2)	1.08 ± 0.13	0.934 ± 0.14	0.939 ± 0.14	0.916 ± 0.33	0.93 ± 0.21	0.822 ± 0.18
DHRS4 (UniProt Q9BTZ2)	0.9895 ± 0.0086	0.987 ± 0.019	0.989 ± 0.043	0.956 ± 0.028	0.968 ± 0.035	0.988 ± 0.018
UniProt Q969U7|Q969U7-2	1.02 ± 0.072	1.01 ± 0.012	0.965 ± 0.055	0.983 ± 0.029	0.978 ± 0.072	0.986 ± 0.081
SENP8 (UniProt Q96LD8)	0.97 ± 0.057	0.942 ± 0.032	0.943 ± 0.014	0.922 ± 0.035	0.911 ± 0.024	0.932 ± 0.023
UniProt Q96T23|Q96T23-2	1.48 ± 0.043	1.62 ± 0.071	1.81 ± 0.041	2 ± 0.1	1.96 ± 0.039	2.13 ± 0.11
UniProt Q8WYP5|Q8WYP5-2|Q8WYP5-3	1.13 ± 0.037	1.16 ± 0.048	1.28 ± 0.079	1.38 ± 0.096	1.42 ± 0.12	1.53 ± 0.13
ZNF512B (UniProt Q96KM6)	1.01 ± 0.04	1.05 ± 0.02	1.07 ± 0.024	1.12 ± 0.044	1.08 ± 0.03	1.08 ± 0.043
IARS2 (UniProt Q9NSE4)	1.04 ± 0.08	1.02 ± 0.075	0.991 ± 0.069	0.977 ± 0.1	1.02 ± 0.056	0.98 ± 0.069
DDX21 (UniProt Q9NR30)	1.29 ± 0.046	1.42 ± 0.042	1.65 ± 0.098	2.04 ± 0.17	2.53 ± 0.21	3.17 ± 0.13
CCDC124 (UniProt Q96CT7)	1.08 ± 0.15	1.14 ± 0.089	1.3 ± 0.2	1.56 ± 0.2	1.64 ± 0.1	1.96 ± 0.36
TDP1 (UniProt Q9NUW8)	1.02 ± 0.032	1.02 ± 0.046	0.983 ± 0.063	1 ± 0.069	0.985 ± 0.049	1.01 ± 0.062
UniProt Q9NNW7|Q9NNW7-2	1.01 ± 0.04	0.942 ± 0.011	0.983 ± 0.067	0.951 ± 0.02	0.949 ± 0.057	0.958 ± 0.1
UniProt Q9BWW4|Q9BWW4-2|Q9BWW4-3	1.05 ± 0.11	0.958 ± 0.12	0.933 ± 0.12	0.999 ± 0.12	0.956 ± 0.056	0.906 ± 0.1
UniProt Q92576|Q92576-2	1.05 ± 0.052	1.07 ± 0.056	1.12 ± 0.051	1.22 ± 0.11	1.2 ± 0.048	1.24 ± 0.073
TMEM109 (UniProt Q9BVC6)	0.943 ± 0.051	0.962 ± 0.066	0.999 ± 0.082	0.915 ± 0.03	0.955 ± 0.046	0.91 ± 0.074

Target	NP40-soluble protein abundance (concentration: 1mM)	NP40-soluble protein abundance (concentration: 2mM)	NP40-soluble protein abundance (concentration: 4mM)	NP40-soluble protein abundance (concentration: 6mM)	NP40-soluble protein abundance (concentration: 8mM)	NP40-soluble protein abundance (concentration: 10mM)
DHX33 (UniProt Q9H6R0)	1.04 ± 0.059	1.1 ± 0.012	1.349 ± 0.0092	1.29 ± 0.089	1.44 ± 0.18	1.51 ± 0.2
EIF2AK4 (UniProt Q9P2K8)	1.04 ± 0.096	1.02 ± 0.078	1.02 ± 0.071	0.967 ± 0.073	1.03 ± 0.056	1.03 ± 0.082
UniProt Q96AQ6|Q96AQ6-2	0.939 ± 0.053	0.927 ± 0.024	0.924 ± 0.028	0.953 ± 0.017	0.895 ± 0.01	0.9264 ± 0.0053
FUT8 (UniProt Q9BYC5)	1 ± 0.035	0.987 ± 0.052	1.02 ± 0.025	0.9889 ± 0.0069	1.04 ± 0.045	1.01 ± 0.039
ZNF48 (UniProt Q96MX3)	1.11 ± 0.069	1.13 ± 0.034	1.21 ± 0.077	1.31 ± 0.15	1.34 ± 0.12	1.4 ± 0.12
ELMO1 (UniProt Q92556)	1.05 ± 0.05	1.04 ± 0.043	1.02 ± 0.036	1 ± 0.067	1.04 ± 0.038	1.05 ± 0.05
UniProt Q9BXI6|Q9BXI6-2	0.935 ± 0.035	0.917 ± 0.032	0.927 ± 0.031	0.941 ± 0.038	0.895 ± 0.025	0.925 ± 0.045
GTF2H4 (UniProt Q92759)	1.08 ± 0.072	1.04 ± 0.035	1.09 ± 0.059	0.975 ± 0.13	1.16 ± 0.069	1.12 ± 0.036
UniProt Q99653	0.961 ± 0.041	0.989 ± 0.011	0.983 ± 0.029	0.965 ± 0.054	0.961 ± 0.059	0.931 ± 0.037
UniProt Q9BTX1|Q9BTX1-2|Q9BTX1-5|Q9BTX1-6	1.01 ± 0.076	1.01 ± 0.071	1.03 ± 0.1	0.996 ± 0.13	1.06 ± 0.044	1.08 ± 0.084
DNAJC9 (UniProt Q8WXX5)	1.04 ± 0.024	1.13 ± 0.012	1.34 ± 0.04	1.55 ± 0.057	1.73 ± 0.12	1.76 ± 0.1
PAAF1 (UniProt Q9BRP4)	1.02 ± 0.037	1.04 ± 0.02	1.01 ± 0.072	0.982 ± 0.02	0.977 ± 0.011	1.01 ± 0.023
UniProt Q96CN4|Q96CN4-2	0.985 ± 0.035	1.02 ± 0.061	1.13 ± 0.21	1.1 ± 0.084	1 ± 0.034	1.05 ± 0.059
UniProt Q9P035|H3BS72	1.1 ± 0.16	1.1 ± 0.11	1.1 ± 0.11	1.01 ± 0.091	1.1 ± 0.033	1.15 ± 0.083
UniProt Q96GM8|Q96GM8-2	1.06 ± 0.095	1.22 ± 0.14	1.35 ± 0.12	1.38 ± 0.12	1.53 ± 0.13	1.82 ± 0.32
UniProt Q9H974|Q9H974-4	1.03 ± 0.044	1 ± 0.035	1 ± 0.029	0.996 ± 0.044	1.02 ± 0.016	0.991 ± 0.025
PIEZO1 (UniProt Q92508)	1.1 ± 0.12	1.09 ± 0.13	1.14 ± 0.24	1.14 ± 0.12	1.09 ± 0.12	1.09 ± 0.012
QTRT1 (UniProt Q9BXR0)	1.01 ± 0.12	0.995 ± 0.091	1.02 ± 0.049	0.925 ± 0.14	0.994 ± 0.049	0.985 ± 0.051
UniProt Q9BXK5|Q9BXK5-4	0.958 ± 0.041	0.97 ± 0.011	0.957 ± 0.028	0.988 ± 0.021	0.926 ± 0.031	0.916 ± 0.052
UniProt Q9NVX7-2|A0A075B6T4|Q9NVX7	1 ± 0.072	1.02 ± 0.066	1 ± 0.11	0.957 ± 0.095	1.05 ± 0.065	0.975 ± 0.036
SAP30L (UniProt Q9HAJ7)	1.0942 ± 0.00039	1.12 ± 0.069	1.13 ± 0.092	1.185 ± 0.0041	1.11 ± 0.13	1.07 ± 0.082
UniProt Q9BTE6|Q9BTE6-3	0.947 ± 0.046	0.965 ± 0.018	0.932 ± 0.015	0.964 ± 0.067	0.928 ± 0.036	0.958 ± 0.025
WDR41 (UniProt Q9HAD4)	1.03 ± 0.026	0.994 ± 0.08	1.08 ± 0.062	1 ± 0.033	1 ± 0.065	1.01 ± 0.043
TGS1 (UniProt Q96RS0)	0.969 ± 0.087	0.995 ± 0.067	1.03 ± 0.035	1.05 ± 0.054	1.03 ± 0.069	1.1 ± 0.026

Reference: the supplement of paper PMC6411743
